aSyn UTR act = Activators via SNCA 5'UTR binding, MLPCN; alpha-synuclein 5'UTR reporter, activators screen; activity score, % (tested at 7.5 µM), hits read low; hit rate 7.1% among 300,000; AID 1814; in the data active means activity score below about -60%
Each line names hits and unclear results; the compound was inactive in the other large screens. Not all results are given here.

C/C(=N\Nc1nccnc1Cl)c1ccc(F)cc1	aSyn UTR act -104.3
O=C1/C(=C\c2cccs2)Sc2ccc3ccccc3c21	aSyn UTR act -165
ClC1=C(Cl)C(Cl)=C(Cl)C1=C/C=C/c1ccccc1	none
CC1Cc2ccccc2N1c1ncnc(N)c1[N+](=O)[O-] (configuration not stated)	none
CCCc1ccc(Oc2cc(Cl)nc(N)n2)cc1	aSyn UTR act -149
Nc1ccc(C(=O)OCCc2ccccc2)cc1	aSyn UTR act -142
COc1ccc(/C=C2/SC(=S)N(CCCC(=O)Nc3ccc(O)cc3)C2=O)cc1	none
O=[N+]([O-])c1ccc(N/N=C/c2c[nH]c3ccccc23)cc1	aSyn UTR act -139
CCCCNc1cnn(-c2ccccc2)c(=O)c1Cl	aSyn UTR act -74
Nc1ccc(N2CCCCC2)cc1N1CCCCC1	none
Nc1c(-c2ccc(Cl)cc2)nnn1-c1ccccc1	aSyn UTR act -158.8
O=C(OCC(=O)c1c[nH]c2ccccc12)C1=COCCO1	aSyn UTR act -143
O=C1CC(c2cc(Br)ccc2F)c2cc3c(cc2N1)CCC3 (configuration not stated)	none
CC(=O)Nc1sc(N/N=C\c2ccc(O)cc2)nc1-c1cccs1	aSyn UTR act -100
COc1cc(C(=O)Nc2cccc(-c3nc4cc(C)ccc4o3)c2)cc(OC)c1OC	aSyn UTR act -162
O=C1C2C3C=CC(C3)C2C(=O)N1/N=C/c1ccc(-c2ccccc2[N+](=O)[O-])o1 (configuration not stated)	aSyn UTR act -76.6
COc1ccc(/C=N\n2nnc3ccccc32)cc1	none
CCOC(=O)C1(Cc2ccccc2Cl)CCN(C(=O)CCn2ccnc2C)CC1	aSyn UTR act -81
NC(=O)CN1C(=O)C(O)(CC(=O)/C=C\c2ccc3c(c2)OCO3)c2ccccc21 (configuration not stated)	aSyn UTR act -70
C=CCn1c(=S)[nH]c2cc(-c3ccccc3)sc2c1=O	aSyn UTR act -77
CC1CCN(C(=O)c2cc(-c3ccccc3O)on2)CC1	aSyn UTR act -82.0
Nc1nc(-c2cc(-c3ccccc3)no2)cs1	aSyn UTR act -173.6
COc1ccccc1-c1cc2ccccc2[nH]1	aSyn UTR act -207
C[n+]1cn(/N=C/c2ccccc2)c2ccccc21	aSyn UTR act -87
COc1ccc(C(=O)Nc2cccc(C(=O)N/N=C/c3ccc(OC)cc3OC)c2)cc1	none
O=C1CCN(Cc2ccccc2)CCN1CCOc1ccccc1	aSyn UTR act -99.3
CN(C(=O)COC(=O)c1cc(-c2ccc(Cl)s2)nc2ccccc12)C1CCS(=O)(=O)C1 (configuration not stated)	aSyn UTR act -82
C/C(=N\NC(=O)c1ccccc1O)c1ccc(NC(=O)Cc2ccccc2)cc1	aSyn UTR act -71
O=C(CN1C(=O)c2ccccc2S1(=O)=O)c1ccc(O)c(O)c1	none
COc1ccc2nc(N3CCN(C(=O)C4COc5ccccc5O4)CC3)sc2c1 (configuration not stated)	aSyn UTR act -125
COc1ccc(NC(=O)c2oc3ccccc3c2C)c(OC)c1	aSyn UTR act -216
CC(=O)N(c1nnc(-c2cccc(C)c2)s1)C1CCCC1	aSyn UTR act -160
CCOc1ccc(-c2nc(CCl)cs2)cc1OC	aSyn UTR act -104
CCOC(=O)Nc1nc(-c2ccc(F)cc2F)cs1	aSyn UTR act -148
CCC/C(=N/NC(=O)c1ccc2c(c1)OCO2)c1cccs1	aSyn UTR act -69
O=C(C[n+]1ccc2ccccc2c1)c1ccc(NC(=O)c2ccccc2)cc1	aSyn UTR act -87.5
CCOc1ccc(CCNC(=O)c2nnn(CC(=O)Nc3ccc(C)cc3)c2N)cc1OCC	aSyn UTR act -71
Clc1ccccc1-c1csc(Nc2cccnc2)n1	aSyn UTR act -71
O=C(Nc1cnn(Cc2ccccc2)c1)c1nc2ncccn2n1	aSyn UTR act -66
CCc1ccc2oc(C(=O)Nc3nonc3CC)c(C)c2c1	aSyn UTR act -135
COc1cccc(C(=O)N/N=C(\C)c2ccc(NC(=O)Cc3ccccc3)cc2)c1OC	aSyn UTR act -88
O=C1CNC(=S)N1c1nc(-c2ccccc2)cs1	aSyn UTR act -141
c1ccc(-c2csc(N3CCN(c4ccccn4)CC3)n2)cc1	aSyn UTR act -77
Cc1cc(CN(C)C(=O)c2cc(COc3ccc(C)c(C)c3)on2)on1	aSyn UTR act -159
C/C(=C\c1ccccc1)C(=O)Nc1nc2ccc([N+](=O)[O-])cc2s1	aSyn UTR act -79
Cc1ccc(NC2=C(N3CCOCC3)C(=O)c3ccccc3C2=O)cc1	aSyn UTR act -83.6
O=C(NCCc1ccccc1)c1n[nH]c2ccccc12	aSyn UTR act -144.3
O=C1NC(=O)/C(=C/c2ccc(-c3cccc([N+](=O)[O-])c3)o2)S1	aSyn UTR act -126
CCOC(=O)c1oc2nc3c(cc2c1N)CCCC3	aSyn UTR act -107
CC(C)n1nnnc1SCC(=O)Nc1ccc2c(c1)OCCO2	aSyn UTR act -109
CCC(=O)Nc1ccc2nc(C3CC3)n(Cc3ccccc3)c(=O)c2c1	aSyn UTR act -201
Cc1ccc2oc(-c3cccc(NC(=O)c4ccccn4)c3)nc2c1	aSyn UTR act -96
CCCOc1ccc2nc(NC(=O)OC)[nH]c2c1	none
NC1=NC(=O)/C(=C\C=C\c2ccccc2)S1	aSyn UTR act -73.3
Cc1cc(C(=O)CS(=O)(=O)c2ccccc2)cc(C)c1O	aSyn UTR act -85
CCOc1ccc(NC(=O)C(c2ccccn2)N(C(=O)CCl)c2ccc(F)cc2)cc1 (configuration not stated)	aSyn UTR act -71
COc1ccccc1C(=O)Nc1cc2cc(Cl)ccc2oc1=O	aSyn UTR act -123
CCOC(=O)N1CCC(Nc2ncnc3c2cnn3-c2ccc(Cl)cc2)CC1	aSyn UTR act -132.7
CC(=O)c1cccc(NC(=O)CSc2ccc(-c3ccc4c(c3)OCO4)nn2)c1	aSyn UTR act -87
CCOC(=O)C(C)/C(C)=N/NC(=O)c1cc2ccccc2cc1O (configuration not stated)	none
CC(=O)Nc1cccc(C(=O)N/N=C/c2ccc(F)cc2)c1	aSyn UTR act -115.1
Cc1ccc(C(=O)N/N=C/c2ccc(-c3cccc(C(F)(F)F)c3)o2)cn1	none
CC(=O)C1=C(C)OC(N)=C(C#N)C1c1cc2cc(C)c(C)cc2nc1Cl (configuration not stated)	aSyn UTR act -68
CC(=O)Nc1ccc(NC(=O)CSc2ccc(-c3ccc4c(c3)OCO4)nn2)cc1	aSyn UTR act -65.7
COc1ccc(Nc2nc(N)nc(CSc3nccn3C)n2)cc1	aSyn UTR act -86.8
O=C(CSc1ccc(F)cc1)Nc1ccccc1Br	aSyn UTR act -75
O=C(/C=C/c1ccc(F)cc1)NC(=S)NNC(=O)c1cnccn1	none
CCCCOc1ccccc1C1CC(=O)NC2=C1C(=O)CCC2 (configuration not stated)	none
c1ccc2[nH]c(SCc3ccc(-c4nnco4)cc3)nc2c1	aSyn UTR act -142
Cc1ccccc1Nc1n[nH]c(C)c1[N+](=O)[O-]	aSyn UTR act -65.0
N/C(=N\OC(=O)C1CCCCC1)c1ccc(Br)cc1	aSyn UTR act -217
O=c1cccc2n1Cc1cc3ccccc3nc1-2	aSyn UTR act -152
CSc1ncccc1C(=O)OCc1ccccc1	aSyn UTR act -66
COc1ccc(/C=C2\SC(=O)N(CCNC(=O)C3=COCCO3)C2=O)cc1	aSyn UTR act -129
C/C(=N/NC(=O)c1ccncc1)c1ccc(NC(=O)c2ccc(Cl)cc2Cl)cc1	aSyn UTR act -185
CCc1nnc(NC(=O)Nc2ccccc2OC)s1	aSyn UTR act -70
O=C(Nc1ccc2nc(C3CC3)n(Cc3ccccc3)c(=O)c2c1)C1CC1	aSyn UTR act -251
Cc1nc2ccc(-c3nc4ccccc4[nH]3)cc2[nH]1	aSyn UTR act -120
CC(C)c1nnc(NC(=O)c2nc(S(=O)(=O)Cc3ccccc3F)ncc2Cl)s1	aSyn UTR act -72
O=c1c(O)c(-c2cccs2)oc2ccc(Cl)cc12	aSyn UTR act -74.9
